Each structure is given as a SMILES string. Where “and” joins values, the source holds several entries; their conditions need not be identical. Equal entries are not always repeated. In all, about 310,000 compounds went through this assay and about 11,000 (3.5%) were called active. About 4% were inconclusive and are not listed. For the sample, actives were picked, then their nearest neighbours and some compounds at random. A number with no mark means an inactive call. The call rests on the fitted dose curve; in most records, active means well fitted inhibition curve with a large enough effect; inconclusive means small, poorly fitted or top-dose-only effect, or another doubt; inactive means no such curve, though single readings can be large or run the other way.
Potency means the concentration at half of the fitted maximal effect.

For this experiment, the target named is 4'-phosphopantetheinyl transferase ffp (Bacillus subtilis) (UniProt Q9F4F7). The experiment in a line: qHTS Assay for Inhibitors of Bacillus subtilis Sfp phosphopantetheinyl transferase (PPTase).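 Further: the enzyme is Sfp with the accession as filed and its product quenches rhodamine fluorescence.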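 On largest response in the series, negative = inhibition: 0% = enzyme reaction without inhibitor and -100% = no enzyme wells.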 The conditions noted are these: Biochemical Sfp PPTase activity. An outline of the steps:
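Step 1, compound plus 15 nM Sfp-PPTase, 15 min, room temperature. Step 2, add rhodamine-CoA (5 uM) and BHQ-2-YbbR (12.5 uM). Step 3, read 525/598 nm fluorescence at 0 and 30 min.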
A general note: Quantitative high-throughput screening tests each substance at several concentrations.
As for `O=[N+]([O-])c1ccccc1NCc1ccc(Cl)cc1`, the largest response in the series, negative = inhibition is -18.2%.

In the case of `COc1ccc(/C=C2\SC(=S)N(CCC(=O)Nc3cccc(C(=O)O)c3)C2=O)cc1OC`, the largest response in the series, negative = inhibition is -8.44%.

`CCOC(=O)CSc1nc(C)c(Oc2ccc(Cl)cc2Cl)c(=O)[nH]1`: the largest response in the series, negative = inhibition was 11.2%.

As to `COc1ccc2oc(C(=O)NCC(Cc3ccccc3)N(C)C)c(C)c2c1` (stereo not given), the largest response in the series, negative = inhibition was -0.769%.

For `NC(=O)C1CC(=O)N(c2ccc(OCC(=O)NCc3ccccc3)cc2)C1` (stereo not given), the largest response in the series, negative = inhibition was 23.9%.

`CCn1cc(S(=O)(=O)c2cccc(C)c2)c(=O)c2cc(F)c(N3CCN(C)CC3)cc21`: the largest response in the series, negative = inhibition is 4.71%.

As to `Cc1cccc(C(=O)OC(C)CN2CCCC2)c1` (stereo not given), the largest response in the series, negative = inhibition was 6.65%.

For `CN(C)S(=O)(=O)c1ccc(C(=O)NCCN=C2NS(=O)(=O)c3ccccc32)cc1`, the largest response in the series, negative = inhibition is 2.12%.

As to `O=C(Nc1cccc(Cl)c1)OCc1ccccn1`, the largest response in the series, negative = inhibition is 3.07%.

As to `Cc1ccc(S/C(=N\S(=O)(=O)c2ccc(Cl)cc2)c2ccccc2)cc1`, the Potency was 56.2 µM (active).

As to `CCC(=O)Nc1sc(C(=O)N2CCCCC2)c(C)c1C#N`, the largest response in the series, negative = inhibition is 8.83%.

In the case of `O=C(CCn1nnc2ccccc21)OCC(=O)c1ccc([N+](=O)[O-])cc1`, the largest response in the series, negative = inhibition was 30.5%.

For the molecule `NS(=O)(=O)c1ccc(CCNC(=S)Nc2ccc(S(N)(=O)=O)cc2)cc1`, the Potency was 20 µM (active).

Turning to `COc1ccc(CCNC(=O)CCCCCNC(=O)N2CCn3c2nc2ccccc23)cc1OC`, the largest response in the series, negative = inhibition was 4.84%.

On to `C=CC(=O)c1ccc2ccccc2c1`, for which the Potency was 3.55 µM (active) and 31.6 µM (active).

`Cc1ccc2sc(N(CCN(C)C)C(=O)/C=C/c3cccs3)nc2c1C`: the largest response in the series, negative = inhibition was 4.98%.

With `CC(C)Sc1nnc([C@H](Cc2ccccc2)NC(=O)OC(C)(C)C)o1`, the Potency was 50.1 µM (active).

As to `O=C(Oc1ccccc1Cl)c1ccc(N2CCOCC2)c([N+](=O)[O-])c1`, the largest response in the series, negative = inhibition is -20.5%.

On to `COc1ccc(N2CCN(Cc3nnc(-c4ccccc4)o3)CC2)cc1`, for which the largest response in the series, negative = inhibition was 2.63%.

For the molecule `O=[N+]([O-])/C=C/c1ccc2c(ccn2Cc2ccccc2)c1`, the Potency is 25.1 µM (active).

For `CCOC(=O)Cc1csc(NC(=O)CSc2nnc(-c3cccnc3)n2Cc2ccco2)n1`, the largest response in the series, negative = inhibition was -19.3%.

As for `Cc1ccc(C(=O)NCCNC(=O)c2ccccc2)cc1`, the largest response in the series, negative = inhibition was 10.8%.

With `Cc1cccc(C2=N/C(=C/c3cccs3)C(=O)O2)c1`, the largest response in the series, negative = inhibition is -1.85%.

Take `O=C(Nc1ccccc1Cl)O/N=C(/c1ccccc1)c1ccccn1`: the Potency is 79.4 µM (active).

For `Cn1c(SCc2nc3ccccc3s2)nnc1-c1ccc2c(c1)OCO2`, the Potency is 14.1 µM (active).

`COc1ccc(CCN2CC(C(=O)NCCN3CCNC3=O)CCC2=O)cc1` (stereo not given): the largest response in the series, negative = inhibition is 19%.

For `COc1cc2c(cc1OC)CC(=O)N(CCCN(C)C[C@H]1Cc3cc(OC)c(OC)cc31)CC2`, the largest response in the series, negative = inhibition was 9.18%.

Turning to `CCC(C)NC(=O)c1ccccc1NC(=O)c1ccccc1N(C)S(C)(=O)=O` (stereo not given), the largest response in the series, negative = inhibition is 17.5%.

Take `CC(NC(=O)COc1ccc(-c2ccccc2)cc1)C1CCCO1` (stereo not given): the largest response in the series, negative = inhibition is -4.17%.

`COc1ccc(NS(=O)(=O)c2ccc(N3CCN(CCO)CC3)c([N+](=O)[O-])c2)cc1`: the largest response in the series, negative = inhibition was -0.783%.

On to `COC(=O)c1ccccc1SC1CC(=O)N(c2cccc(C)c2)C1=O` (stereo not given), for which the largest response in the series, negative = inhibition is -19.3%.

As to `O=C(N/C(=C\c1ccc(O)cc1)C(=O)N1CCCCC1)c1ccccc1`, the largest response in the series, negative = inhibition was 11.6%.

In the case of `Nc1nc2nc(Cl)[nH]c2c(=O)[nH]1`, the largest response in the series, negative = inhibition is -9.02%.

With `CCc1cccc(C)c1N1C(=O)CN(Cc2ccccc2)C1=S`, the largest response in the series, negative = inhibition was 13.8%.

With `COc1ccc(C2/C(=C(/O)c3ccc(OC(C)C)cc3)C(=O)C(=O)N2CCCN2CCOCC2)cc1` (stereo not given), the largest response in the series, negative = inhibition was -22.3%.

As for `Cc1n[nH]c(=O)c2c1nnn2Cc1ccc(F)cc1`, the largest response in the series, negative = inhibition is 6.71%.

As for `O=C(CCCN1C(=O)/C(=C/c2cccs2)SC1=S)Nc1ccc(O)cc1`, the largest response in the series, negative = inhibition was -1.57%.

For the molecule `O=C(Cc1ccccc1Cl)N1CCOCC1`, the largest response in the series, negative = inhibition was 17%.

Take `Cc1ccc(CN2CCN(Cc3cn(C)nc3-c3ccccc3)CC2CCO)o1` (stereo not given): the largest response in the series, negative = inhibition was 8.78%.

With `CC(C)(C)c1cc[n+](-c2[nH]c(=O)sc2/C=N/N=C(\[O-])c2ccccc2)cc1`, the largest response in the series, negative = inhibition was -4.09%.

Turning to `CC1CCN(CCCn2c(SCC(=O)NC3CCCC3)nc3ccccc3c2=O)CC1`, the largest response in the series, negative = inhibition is 6.04%.

For the molecule `COc1ccc(Cn2c(=S)[nH]c3cc(C(=O)N4CCCCC4)ccc3c2=O)cc1`, the largest response in the series, negative = inhibition was -3.09%.

Take `CCOC(=O)N1CCN(C(c2cccnc2)c2ccc3cccnc3c2O)CC1` (stereo not given): the Potency is 20 µM (active).

`Cc1ccc(/C=C2\SC(=S)N(CCC(=O)Nc3ccc(O)cc3)C2=O)cc1`: the largest response in the series, negative = inhibition is 15.8%.

For `CC(C)(C)OC(=O)CNC(=O)c1[nH]cnc1C(=O)N[C@@H](Cc1ccccc1)C(=O)OCc1ccccc1`, the largest response in the series, negative = inhibition is 19.7%.

`CN(C)S(=O)(=O)c1ccc(N2CCCC2)c(C(=O)Nc2cccc(F)c2)c1`: the largest response in the series, negative = inhibition is -1.67%.

In the case of `Cc1ccc(-c2nc(C#N)c(NCCCn3ccnc3)o2)cc1`, the largest response in the series, negative = inhibition is -4.22%.

As to `CCOc1ccccc1NC(=S)NC(=O)CCc1ccccc1`, the largest response in the series, negative = inhibition is -1.83%.

For `COc1cccc(N(C(=O)c2snc(C(N)=O)c2N)C(C(=O)NCC2CCCO2)c2c[nH]c3ccccc23)c1` (stereo not given), the largest response in the series, negative = inhibition is -7.12%.

`Cc1ccc(-c2ccc(/C=N/NC(=O)CN3CCOCC3)o2)cc1[N+](=O)[O-]`: the Potency is 50.1 µM (active).

As for `FC(F)(F)C1CCCN(c2nsc3ccccc23)C1` (stereo not given), the Potency is 15.8 µM (active).

Take `O=C(CCNC(=O)C1CCN(S(=O)(=O)c2ccccc2)CC1)NC1CC1`: the largest response in the series, negative = inhibition was 5.65%.

Turning to `COc1cc(/C=N/N2CCN(c3ccccc3)CC2)ccc1OC(C)=O`, the largest response in the series, negative = inhibition is 16.9%.

Consider `CCOc1ccc2[nH]c(=O)c(C(c3nnnn3CCOC)N3CCOCC3)cc2c1` (stereo not given), for which the largest response in the series, negative = inhibition is 17.1%.

For `Cc1ccc(CNCc2ccc3c(c2)OCO3)c(C)c1`, the largest response in the series, negative = inhibition was -14.4%.

In the case of `COc1ccc(C(=O)NC2CCN(C(=O)Nc3ccc(F)cc3)CC2)cc1`, the largest response in the series, negative = inhibition was -6.23%.

Turning to `Cc1nn(-c2ccccc2)c(Cl)c1/C=N/NC(=O)c1nn(C)cc1[N+](=O)[O-]`, the largest response in the series, negative = inhibition is -3.09%.

For the molecule `CCCc1c(C(=O)N/N=C(\C)CCc2ccc(OC)cc2)nnn1-c1nonc1N`, the largest response in the series, negative = inhibition is 10.3%.

With `COC(=O)CCCC1=CC2=CC(=O)C(C)(OC(=O)c3cccs3)C(=O)C2=CN1c1ccc(CO)cc1` (stereo not given), the largest response in the series, negative = inhibition was -1.16%.

As to `O=[N+]([O-])c1ccc(N2CCN(c3ccc(F)cc3)CC2)cn1`, the largest response in the series, negative = inhibition was 10.5%.

The values above are taken from PubChem BioAssay AID1490 (National Center for Advancing Translational Sciences (NCATS), 2009).
